Test results taken from the supplement of paper PMC10849652.
About 7,900 targets were measured; listed, in parts, are those with a hit and a random draw of the rest. About 0.6% of all pairs of compound and target were hits.

Experiments:
Assay in all cases: log2 fold change, soluble protein after heating vs DMSO (PISA); higher = thermal stabilisation; K562 cells, 10 uM, 30 min; active = over 0.2 and 3.5 SD of the protein, either way, in both replicates (recomputed)
[1] = compound: CN1CCN(CCOc2cc(OC3CCOCC3)c3c(Nc4c(Cl)ccc5c4OCO5)ncnc3c2)CC1 [saracatinib]
Summary of the method: (§1)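 K562 cells at 2×10^6 cells/mL were treated for 30 min with 10 μM compound, and aliquots were heated for 3 min over 48°C-58°C before pooling. Extraction used PBS with 0.5% NP-40 at 4°C, and soluble protein was the supernatant after 21,000xg for 90 min, measured by TMTpro 16plex LC-MS/MS with channel sums equalised. Thermal stability values, relative to control samples and from duplicates, are log2 fold changes.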

[2] = compound: CN1CC[C@H](c2c(O)cc(O)c3c(=O)cc(-c4ccccc4Cl)oc23)[C@H](O)C1 [alvocidib]
Summary of the method: as §1

[3] = compound: CN1CCc2c(c3ccccc3n2Cc2ccc(C(=O)NO)cc2)C1 [Tubastatin A]
Summary of the method: as §1

[4] = compound: CNC(=O)C1=CC=CC=C1NC2=NC(=NC=C2Cl)NC3=C(C=C(C=C3)N4CCOCC4)OC
Summary of the method: as §1

[5] = compound: CNC(=O)c1ccc(Nc2ncc(C(F)(F)F)c(NCc3nccnc3N(C)S(C)(=O)=O)n2)cc1 [defactinib]
Summary of the method: as §1

[6] = compound: CNCc1ccc(-c2[nH]c3cc(F)cc4c3c2CCNC4=O)cc1 [rucaparib]
Summary of the method: as §1

[7] = compound: CNc1nc(-c2ccc3c(N)n[nH]c3c2)cc(N2C[C@@H](C(=O)NC3CCCCC3)CC[C@H]2C)n1
Summary of the method: as §1

[8] = compound: COC(=O)N[C@@H](C)CNc1nccc(-c2cn(C(C)C)nc2-c2cc(Cl)cc(NS(C)(=O)=O)c2F)n1 [encorafenib]
Summary of the method: as §1

[9] = compound: COC(=O)[C@H](CCSC)NC(=O)C1=C(C=C(C=C1)NC[C@H](CS)N)C2=CC=CC=C2
Summary of the method: as §1

[10] = compound: COC1=CC=C(C=C1)CN2C=CC3=C2C=C(C=C3)C(=O)NO
Summary of the method: as §1

[11] = compound: CO[C@H]1C[C@@H]2CC[C@@H](C)[C@@](O)(O2)C(=O)C(=O)N2CCCC[C@H]2C(=O)O[C@H]([C@H](C)C[C@@H]2CC[C@H](n3cnnn3)[C@H](OC)C2)CC(=O)[C@H](C)/C=C(\C)[C@@H](O)[C@@H](OC)C(=O)[C@H](C)C[C@H](C)/C=C/C=C/C=C/1C [zotarolimus]
Summary of the method: as §1

[12] = compound: COc1cc2ncnc(Nc3ccc(F)c(Cl)c3)c2cc1OCCCN1CCOCC1 [gefitinib]
Summary of the method: as §1

[13] = compound: CN1CCN(c2nc(C3=C(c4c[nH]c5ccccc45)C(=O)NC3=O)c3ccccc3n2)CC1 [sotrastaurin]
Summary of the method: as §1

[14] = compound: CON(C)C(=O)N1N=C(c2cc(F)ccc2F)S[C@@]1(CCCN)c1ccccc1 [filanesib]
Summary of the method: as §1

[15] = compound: COc1cc(C(=O)O)ccc1NC(=O)[C@@H]1N[C@@H](CC(C)(C)C)[C@](C#N)(c2ccc(Cl)cc2F)[C@H]1c1cccc(Cl)c1F [idasanutlin]
Summary of the method: as §1

[16] = compound: COc1cc(Nc2ncc3c(n2)-c2ccc(Cl)cc2C(c2c(F)cccc2OC)=NC3)ccc1C(=O)O [alisertib]
Summary of the method: as §1

[17] = compound: COc1cc2nc(-c3cc(F)ccc3O)nc(N[C@@H]3CNC[C@H]3C(C)(C)O)c2cc1OC
Summary of the method: as §1

[18] = compound: COc1cccc2cc(-c3nc([C@H]4CC[C@H](C(=O)O)CC4)n4ncnc(N)c34)[nH]c12
Summary of the method: as §1

[19] = compound: CS(=O)(=O)CCNCc1ccc(-c2ccc3ncnc(Nc4ccc(OCc5cccc(F)c5)c(Cl)c4)c3c2)o1 [lapatinib]
Summary of the method: as §1

[20] = compound: CS(=O)(=O)N1CCN(Cc2cc3nc(-c4cccc5[nH]ncc45)nc(N4CCOCC4)c3s2)CC1 [pictilisib]
Summary of the method: as §1

Measured: log2 fold change

CLCN5 isoform 2 (UniProt P51795)
inactive: [1] -0.001 | [2] -0.032 | [3] -0.006 | [4] 0.009 | [5] -0.033 | [6] 0.097 | [7] -0.116 | [8] 0.075 | [9] -0.025 | [10] -0.011 | [11] -0.004 | [12] 0.011

CHST11 (UniProt Q9NPF2)
UniProt Q9NPF2, sequence (Q9NPF2 whole entry, looked up): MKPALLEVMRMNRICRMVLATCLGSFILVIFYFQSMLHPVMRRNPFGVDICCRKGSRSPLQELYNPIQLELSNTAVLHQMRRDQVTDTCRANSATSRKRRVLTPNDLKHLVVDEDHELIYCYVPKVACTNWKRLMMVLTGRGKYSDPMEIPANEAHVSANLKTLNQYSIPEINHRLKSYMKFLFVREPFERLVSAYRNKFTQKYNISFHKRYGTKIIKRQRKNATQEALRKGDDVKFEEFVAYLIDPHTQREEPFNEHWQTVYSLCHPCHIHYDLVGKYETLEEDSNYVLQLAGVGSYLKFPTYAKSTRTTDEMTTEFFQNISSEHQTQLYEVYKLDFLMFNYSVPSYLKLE
inactive: [13] -0.02 | [2] -0.049 | [3] 0.08 | [4] 0.079 | [5] -0.003 | [6] 0.083 | [8] 0.177 | [9] -0.048 | [10] 0.153 | [14] 0.016 | [11] 0.061 | [15] -0.016 | [16] -0.248 | [17] -0.19 | [12] -0.013 | [18] 0.012 | [19] 0.297 | [20] -0.025

CLINT1 (UniProt Q14677)
UniProt Q14677, sequence (Q14677 whole entry, looked up): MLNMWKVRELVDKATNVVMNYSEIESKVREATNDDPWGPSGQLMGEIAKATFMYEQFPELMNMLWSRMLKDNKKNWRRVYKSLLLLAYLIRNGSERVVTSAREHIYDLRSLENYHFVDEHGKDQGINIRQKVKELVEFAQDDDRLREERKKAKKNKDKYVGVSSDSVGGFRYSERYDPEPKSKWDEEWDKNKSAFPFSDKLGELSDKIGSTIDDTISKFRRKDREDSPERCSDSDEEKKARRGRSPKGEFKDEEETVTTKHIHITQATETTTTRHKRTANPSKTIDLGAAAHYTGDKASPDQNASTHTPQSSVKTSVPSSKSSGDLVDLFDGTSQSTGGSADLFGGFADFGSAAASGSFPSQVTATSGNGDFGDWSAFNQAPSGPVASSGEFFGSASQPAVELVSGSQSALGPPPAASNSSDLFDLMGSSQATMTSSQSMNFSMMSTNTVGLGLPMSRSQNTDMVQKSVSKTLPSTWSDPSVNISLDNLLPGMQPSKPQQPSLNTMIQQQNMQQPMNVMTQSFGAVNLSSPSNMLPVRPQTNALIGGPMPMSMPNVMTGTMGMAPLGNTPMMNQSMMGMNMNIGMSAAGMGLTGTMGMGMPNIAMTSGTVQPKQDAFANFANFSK
inactive: [1] -0.003 | [2] -0.112 | [3] -0.029 | [5] -0.002 | [6] 0.128 | [7] -0.062 | [8] -0.045 | [9] 0.036 | [10] -0.371 | [11] 0.263 | [15] -0.012 | [16] -0.137 | [12] 0.077 | [18] -0.055

C1D (UniProt Q13901)
UniProt Q13901, sequence (Q13901 whole entry, looked up): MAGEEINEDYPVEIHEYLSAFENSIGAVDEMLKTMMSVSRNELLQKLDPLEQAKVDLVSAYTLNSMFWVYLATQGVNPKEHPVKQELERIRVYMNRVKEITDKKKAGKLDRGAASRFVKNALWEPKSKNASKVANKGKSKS
inactive: [13] 0.005 | [3] 0.079 | [4] 0.001 | [5] 0.042 | [6] -0.005 | [8] 0.009 | [9] 0.091 | [10] -0.171 | [14] -0.041 | [15] 0.12 | [16] -0.138 | [17] -0.101 | [12] 0.043 | [18] -0.027 | [19] 0.006 | [20] 0.012

CEBPZOS (UniProt A8MTT3)
UniProt A8MTT3, sequence (A8MTT3 whole entry, looked up): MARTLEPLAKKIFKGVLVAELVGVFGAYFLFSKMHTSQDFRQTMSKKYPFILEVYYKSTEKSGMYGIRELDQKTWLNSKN
inactive: [1] 0.079 | [3] -0.06 | [4] 0.039 | [5] -0.012 | [6] 0.159 | [7] -0.032 | [8] -0.038 | [9] -0.02 | [10] 0.111 | [15] -0.021 | [16] -0.014 | [17] -0.085 | [12] 0.004 | [18] 0.098 | [19] -0.037 | [20] -0.045

CDCA2 (UniProt Q69YH5)
UniProt Q69YH5, sequence (Q69YH5 whole entry, looked up): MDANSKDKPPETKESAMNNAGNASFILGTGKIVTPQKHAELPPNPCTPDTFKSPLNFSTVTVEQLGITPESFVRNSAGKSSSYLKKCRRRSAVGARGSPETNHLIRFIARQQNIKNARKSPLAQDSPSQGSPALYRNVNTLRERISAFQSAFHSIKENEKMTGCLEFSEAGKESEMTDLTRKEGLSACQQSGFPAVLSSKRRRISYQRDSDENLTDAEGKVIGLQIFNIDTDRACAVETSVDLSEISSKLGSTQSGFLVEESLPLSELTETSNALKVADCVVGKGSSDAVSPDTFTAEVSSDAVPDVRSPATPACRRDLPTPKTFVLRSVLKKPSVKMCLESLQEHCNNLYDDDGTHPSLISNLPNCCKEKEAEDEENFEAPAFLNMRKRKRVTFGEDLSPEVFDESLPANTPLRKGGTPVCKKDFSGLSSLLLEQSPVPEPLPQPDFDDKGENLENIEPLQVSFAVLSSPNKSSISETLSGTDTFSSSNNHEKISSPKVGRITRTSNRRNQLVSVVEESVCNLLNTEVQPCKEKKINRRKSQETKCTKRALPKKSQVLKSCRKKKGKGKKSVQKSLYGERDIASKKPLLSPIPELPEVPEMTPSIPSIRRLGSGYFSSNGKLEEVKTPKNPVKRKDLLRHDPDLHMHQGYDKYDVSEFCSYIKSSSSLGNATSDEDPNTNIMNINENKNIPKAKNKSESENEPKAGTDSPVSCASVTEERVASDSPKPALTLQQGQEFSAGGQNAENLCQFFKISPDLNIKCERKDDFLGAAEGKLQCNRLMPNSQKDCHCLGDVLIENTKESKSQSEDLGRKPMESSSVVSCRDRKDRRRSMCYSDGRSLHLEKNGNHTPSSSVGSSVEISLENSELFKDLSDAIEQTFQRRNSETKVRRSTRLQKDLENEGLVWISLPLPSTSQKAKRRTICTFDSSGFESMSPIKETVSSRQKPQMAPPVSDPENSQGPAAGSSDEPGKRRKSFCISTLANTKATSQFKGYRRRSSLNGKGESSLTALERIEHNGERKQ
inactive: [13] -0.148 | [2] 0.008 | [3] 0.217 | [4] -0.152 | [5] -0.063 | [6] 0.011 | [8] 0.318 | [9] -0.03 | [10] 0.278 | [14] -0.036 | [11] -0.04 | [15] 0.018 | [16] 0.585 | [17] -0.079 | [12] 0.109 | [18] -0.011 | [19] 0.204 | [20] -0.127

CFAP58 (UniProt Q5T655)
UniProt Q5T655, sequence (Q5T655 whole entry, looked up): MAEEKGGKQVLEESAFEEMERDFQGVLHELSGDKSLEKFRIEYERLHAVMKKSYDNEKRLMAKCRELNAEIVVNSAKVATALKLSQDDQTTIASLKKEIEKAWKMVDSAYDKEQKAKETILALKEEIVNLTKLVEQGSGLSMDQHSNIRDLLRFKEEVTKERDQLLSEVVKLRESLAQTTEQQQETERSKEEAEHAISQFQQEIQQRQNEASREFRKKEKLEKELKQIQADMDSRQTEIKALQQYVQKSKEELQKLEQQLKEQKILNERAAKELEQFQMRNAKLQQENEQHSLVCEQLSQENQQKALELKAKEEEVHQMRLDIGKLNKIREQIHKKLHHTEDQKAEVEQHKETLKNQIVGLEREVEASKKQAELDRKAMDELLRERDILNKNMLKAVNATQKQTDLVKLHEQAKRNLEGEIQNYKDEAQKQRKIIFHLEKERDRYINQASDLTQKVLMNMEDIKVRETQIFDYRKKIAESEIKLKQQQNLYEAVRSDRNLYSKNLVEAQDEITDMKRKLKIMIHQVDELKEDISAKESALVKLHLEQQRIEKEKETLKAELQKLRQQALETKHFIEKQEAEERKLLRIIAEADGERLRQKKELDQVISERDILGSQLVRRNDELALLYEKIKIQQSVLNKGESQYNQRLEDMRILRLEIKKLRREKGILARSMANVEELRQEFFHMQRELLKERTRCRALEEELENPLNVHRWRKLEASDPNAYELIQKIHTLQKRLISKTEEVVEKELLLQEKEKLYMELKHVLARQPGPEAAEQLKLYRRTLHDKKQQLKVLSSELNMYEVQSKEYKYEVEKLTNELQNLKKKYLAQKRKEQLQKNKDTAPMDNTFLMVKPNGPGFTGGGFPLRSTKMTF
active: [6] -1.21
inactive: [8] 0.265 | [16] -0.156 | [17] 0 | [18] 0.032 | [19] 0.001 | [20] 0.122

CDK2AP2 (UniProt O75956)
UniProt O75956, sequence (O75956 whole entry, looked up): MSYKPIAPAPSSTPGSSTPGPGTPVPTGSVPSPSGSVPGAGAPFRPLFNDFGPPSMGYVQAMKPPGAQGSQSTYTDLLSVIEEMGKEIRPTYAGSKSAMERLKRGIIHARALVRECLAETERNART
inactive: [2] -0.048 | [4] -0.092 | [6] 0.134 | [8] -0.038 | [10] 0.078 | [11] -0.022 | [15] -0.043 | [16] -0.019 | [12] -0.009 | [18] -0.11

CRTC3 (UniProt Q6UUV7)
inactive: [13] 0.044 | [2] -0.051 | [3] -0.109 | [5] 0.025 | [9] -0.06 | [14] 0.015 | [11] -0.059 | [16] 0.202 | [18] -0.107 | [19] 0.078
active: [17] -0.86

COPS3 isoform 2 (UniProt Q9UNS2)
inactive: [13] 0.134 | [3] -0.005 | [5] 0.109 | [6] -0.055 | [8] -0.041 | [9] 0.059 | [10] -0.144 | [14] 0.157 | [15] 0.138 | [16] -0.008 | [17] 0.321 | [12] 0.005 | [18] 0.083 | [19] -0.211 | [20] 0.128

CPNE5 (UniProt Q9HCH3)
UniProt Q9HCH3, sequence (Q9HCH3 whole entry, looked up): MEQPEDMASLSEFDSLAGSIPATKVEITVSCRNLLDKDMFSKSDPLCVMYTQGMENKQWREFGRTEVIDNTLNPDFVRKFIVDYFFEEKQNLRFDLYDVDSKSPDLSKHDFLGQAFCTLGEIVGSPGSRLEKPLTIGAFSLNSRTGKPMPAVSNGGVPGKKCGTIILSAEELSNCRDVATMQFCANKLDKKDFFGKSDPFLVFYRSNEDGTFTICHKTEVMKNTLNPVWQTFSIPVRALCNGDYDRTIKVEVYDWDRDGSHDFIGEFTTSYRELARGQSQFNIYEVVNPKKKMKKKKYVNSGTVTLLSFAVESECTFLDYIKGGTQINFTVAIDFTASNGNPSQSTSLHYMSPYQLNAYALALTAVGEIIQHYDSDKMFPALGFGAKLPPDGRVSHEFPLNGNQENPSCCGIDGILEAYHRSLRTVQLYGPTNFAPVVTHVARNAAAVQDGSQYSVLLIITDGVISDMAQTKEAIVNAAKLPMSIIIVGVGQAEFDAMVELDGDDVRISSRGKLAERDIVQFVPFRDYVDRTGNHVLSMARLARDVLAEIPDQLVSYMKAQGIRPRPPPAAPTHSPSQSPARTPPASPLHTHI
inactive: [2] 0.134 | [3] 0.082 | [4] 0.049 | [11] -0.102

CLPTM1L (UniProt G5E9Z2)
inactive: [13] -0.288 | [2] 0.051 | [3] -0.109 | [5] 0.002 | [9] -0.029 | [14] -0.235 | [11] -0.101 | [15] -0.446 | [16] -0.199 | [12] -0.142 | [18] 0.099

COMMD1 (UniProt Q8N668)
UniProt Q8N668, sequence (Q8N668 whole entry, looked up): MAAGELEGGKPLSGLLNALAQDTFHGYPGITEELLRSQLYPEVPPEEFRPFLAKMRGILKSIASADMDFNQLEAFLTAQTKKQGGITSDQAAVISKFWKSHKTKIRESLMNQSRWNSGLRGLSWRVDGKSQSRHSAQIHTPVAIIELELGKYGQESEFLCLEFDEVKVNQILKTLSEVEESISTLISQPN
inactive: [13] -0.038 | [3] -0.213 | [4] 0.119 | [5] -0.151 | [6] 0.15 | [8] -0.028 | [9] 0.092 | [10] 0.054 | [14] 0.06 | [16] -0.151 | [17] 0.029 | [12] -0.01 | [18] -0.04 | [19] -0.029 | [20] 0.006

CRTC2 (UniProt Q53ET0)
UniProt Q53ET0, sequence (Q53ET0 whole entry, looked up): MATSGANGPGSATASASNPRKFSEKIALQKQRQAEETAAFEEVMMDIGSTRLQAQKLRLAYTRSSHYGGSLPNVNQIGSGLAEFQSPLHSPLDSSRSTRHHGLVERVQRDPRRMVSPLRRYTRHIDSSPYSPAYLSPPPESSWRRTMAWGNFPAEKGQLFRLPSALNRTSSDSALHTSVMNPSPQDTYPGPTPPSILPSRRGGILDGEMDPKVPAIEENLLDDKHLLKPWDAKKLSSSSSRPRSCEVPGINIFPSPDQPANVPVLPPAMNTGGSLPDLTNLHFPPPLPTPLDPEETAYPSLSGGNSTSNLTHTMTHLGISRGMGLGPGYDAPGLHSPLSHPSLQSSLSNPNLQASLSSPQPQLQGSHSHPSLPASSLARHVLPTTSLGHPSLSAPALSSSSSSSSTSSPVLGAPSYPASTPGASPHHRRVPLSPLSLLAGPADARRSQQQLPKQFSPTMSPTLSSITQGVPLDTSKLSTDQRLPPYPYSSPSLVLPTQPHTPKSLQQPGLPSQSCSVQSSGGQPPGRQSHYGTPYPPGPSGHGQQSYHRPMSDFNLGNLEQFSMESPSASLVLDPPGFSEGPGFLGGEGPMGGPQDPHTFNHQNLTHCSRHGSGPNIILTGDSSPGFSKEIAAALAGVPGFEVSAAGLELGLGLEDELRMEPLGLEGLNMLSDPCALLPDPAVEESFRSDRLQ
active: [17] -0.509
inactive: [13] -0.09 | [3] -0.031 | [4] -0.269 | [5] -0.218 | [6] 0.053 | [8] -0.026 | [9] -0.103 | [10] -0.004 | [14] -0.019 | [15] 0.086 | [16] 0 | [12] -0.056 | [18] 0.066 | [19] 0.079
